According to PubChem BioAssay (EPA / NIEHS):
The source made the active and inactive calls. The calls were made as follows: active = hit-call score of the fitted dose curve at least 0.9, where 1 is the maximum; inactive = score below 0.9.

What was measured:
Settings in all cases: mRNA level, 48 h; actives raise or lower the signal
[1] = read-out: Interleukin 6 Receptor (IL6R), IL6R (gene 3570); test: LTEA_HepaRG_IL6R: Life Technologies and Expression Analysis (LTEA) Assay for Interleukin 6 Receptor (IL6R) using HepaRG (AID 2283510)
Method in brief: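 IL6R transcript level by qRT-PCR after 48 h chemical exposure (8-point, half-log, max 100 uM, 0.5% DMSO vehicle) of HepaRG cells in serum-free induction medium. Normalized to three housekeeping genes; curves fitted in both directions relative to DMSO.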

[2] = read-out: Potassium channel subfamily K member 1 (KCNK1), KCNK1 (gene 3775); test: LTEA_HepaRG_KCNK1: Life Technologies and Expression Analysis (LTEA) Assay for Potassium channel subfamily K member 1 (KCNK1) using HepaRG (AID 2283511)
Method in brief: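 HepaRG, 48 h exposure, 8-pt half-log series top 100 uM, 0.5% DMSO vehicle, duplicates. Readout: KCNK1 transcript by qRT-PCR (Fluidigm array), housekeeping-normalized; bidirectional curve fit relative to DMSO baseline.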

[3] = read-out: Keratin 19 (KRT19), KRT19 (gene 3880); test: LTEA_HepaRG_KRT19: Life Technologies and Expression Analysis (LTEA) Assay for Keratin 19 (KRT19) using HepaRG (AID 2283512)
Method in brief: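 Gene-expression endpoint in the human liver line HepaRG after 48 h exposure to up to 100 uM test chemical with 0.5% DMSO vehicle; KRT19 mRNA by qRT-PCR, analyzed bidirectionally versus DMSO.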

[4] = read-out: JUN Transcription Factor, JUN (gene 3725); test: LTEA_HepaRG_JUN: Life Technologies and Expression Analysis (LTEA) Assay for JUN Transcription Factor using HepaRG (AID 2283513)
Method in brief: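 mRNA measured by TaqMan qRT-PCR after 48 h chemical exposure of HepaRG cultures; normalization to three housekeeping genes. Duplicate eight-point half-log curves from 100 uM in 0.5% DMSO; gain or loss fitted against DMSO baseline.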

[5] = read-out: Lipase C (LIPC), LIPC (gene 3990); test: LTEA_HepaRG_LIPC: Life Technologies and Expression Analysis (LTEA) Assay for Lipase C (LIPC) using HepaRG (AID 2283514)
Method in brief: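 HepaRG, 48 h exposure, 8-pt half-log series from 100 uM in 0.5% DMSO, duplicates. Readout: LIPC mRNA by Fluidigm qRT-PCR, housekeeping-normalized (ACTB/GAPDH/POLR2A). Gain or loss fitted bidirectionally against DMSO baseline.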

[6] = read-out: Lipoprotein lipase (LPL), LPL (gene 4023); test: LTEA_HepaRG_LPL: Life Technologies and Expression Analysis (LTEA) Assay for Lipoprotein lipase (LPL) using HepaRG (AID 2283515)
Method in brief: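 HepaRG, 48 h exposure, 8-pt half-log dilutions from 100 uM, 0.5% DMSO vehicle, duplicates; qRT-PCR (Fluidigm array) of LPL mRNA vs housekeeping genes; bidirectional curve fit relative to DMSO baseline.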

[7] = read-out: MicroRNA 122 (MIR122), gene 406906; test: LTEA_HepaRG_MIR122: Life Technologies and Expression Analysis (LTEA) Assay for MicroRNA 122 (MIR122) using HepaRG (AID 2283516); also: the transcript read is the microRNA miR-122
Method in brief: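 Expression measured by microfluidic qRT-PCR with three housekeeping genes for normalisation, after 48 h treatment of HepaRG cultures. Eight concentrations (top 100 uM, half-log steps, 0.5% DMSO vehicle) in duplicate; gain or loss fitted relative to vehicle.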

[8] = read-out: matrix metalloproteinase-10 (MMP10), MMP10 (gene 4319); test: LTEA_HepaRG_MMP10: Life Technologies and Expression Analysis (LTEA) Assay for matrix metalloproteinase-10 (MMP10) using HepaRG (AID 2283517)
Method in brief: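 Transcript levels come from Fluidigm qRT-PCR normalized to three housekeeping genes, with curves fitted bidirectionally against 0.5% DMSO. Human HepaRG cells were dosed for 48 hours at concentrations up to 100 uM.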

MYC, MYC (gene 4609) = test: LTEA_HepaRG_MYC: Life Technologies and Expression Analysis (LTEA) Assay for MYC using HepaRG (AID 2283518)
Method in brief: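 Cells are thawed, plated and cultured 48 h, then treated for 48 h with test chemicals (eight half-log concentrations from 100 uM, 0.5% DMSO vehicle). RNA is isolated and MYC expression quantified by qRT-PCR against three housekeeping genes.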

[9] = read-out: matrix metalloproteinase-3 (MMP3), MMP3 (gene 4314); test: LTEA_HepaRG_MMP3: Life Technologies and Expression Analysis (LTEA) Assay for matrix metalloproteinase-3 (MMP3) using HepaRG (AID 2283519)
Method in brief: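 qRT-PCR read-out of MMP3 mRNA (normalised to three housekeeping genes) in HepaRG liver cells after 48 h chemical exposure; 8-point half-log series, top 100 uM, 0.5% DMSO vehicle. Bidirectional curve fitting against DMSO baseline.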

[10] = read-out: Paternally Expressed 10 (PEG10), PEG10 (gene 23089); test: LTEA_HepaRG_PEG10: Life Technologies and Expression Analysis (LTEA) Assay for Paternally Expressed 10 (PEG10) using HepaRG (AID 2283520)
Method in brief: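 PEG10 transcript measured by Fluidigm qRT-PCR, normalized to three housekeeping genes, in HepaRG cells treated 48 h (highest 100 uM, half-log steps, 0.5% DMSO vehicle). Cells plated 48 h before switching to serum-free induction medium.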

[11] = read-out: Protein phosphatase 2A (PPP2R4), PTPA (gene 5524); test: LTEA_HepaRG_PPP2R4: Life Technologies and Expression Analysis (LTEA) Assay for Protein phosphatase 2A (PPP2R4) using HepaRG (AID 2283522)
Method in brief: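 Expression was quantified by Fluidigm qRT-PCR normalised to three housekeeping genes after 48 h treatment. Human HepaRG cells received an 8-point series from 100 µM downward by half-logs, in duplicate with 0.5% DMSO vehicle and 1 mM phenobarbital as induction control.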

[12] = read-out: Phosphatase and tensin (PTEN), PTEN (gene 5728); test: LTEA_HepaRG_PTEN: Life Technologies and Expression Analysis (LTEA) Assay for Phosphatase and tensin (PTEN) using HepaRG (AID 2283523)
Method in brief: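 HepaRG, 48 h exposure, 8-pt half-log series from 100 uM top, 0.5% DMSO vehicle, duplicates. Readout: Fluidigm qRT-PCR of PTEN transcript; housekeeping normalization (ACTB, GAPDH, POLR2A). Gain or loss fitted relative to DMSO baseline.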

[13] = read-out: solute carrier (SLC22A1), SLC22A1 (gene 6580); test: LTEA_HepaRG_SLC22A1: Life Technologies and Expression Analysis (LTEA) Assay for solute carrier (SLC22A1) using HepaRG (AID 2283524)
Method in brief: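 qRT-PCR readout (TaqMan, Fluidigm arrays) of SLC22A1 transcript, normalized to three housekeeping genes; bidirectional curve fit relative to 0.5% DMSO vehicle. Differentiated human HepaRG cells, 48 h chemical exposure, top concentration 100 uM, half-log steps, eight points.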

[14] = read-out: Pyruvate Dehydrogenase Kinase 4 (PDK4), PDK4 (gene 5166); test: LTEA_HepaRG_PDK4: Life Technologies and Expression Analysis (LTEA) Assay for Pyruvate Dehydrogenase Kinase 4 (PDK4) using HepaRG (AID 2283525)
Method in brief: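 HepaRG (human liver line), 48 h chemical exposure, 8-pt half-log CRC top 100 uM, 0.5% DMSO vehicle, duplicates. Readout: TaqMan qRT-PCR of PDK4 mRNA, housekeeping-normalized; gain/loss fit relative to DMSO baseline.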

[15] = read-out: NAD(P)H dehydrogenase [quinone] 1 (NQO1), NQO1 (gene 1728); test: LTEA_HepaRG_NQO1: Life Technologies and Expression Analysis (LTEA) Assay for NAD(P)H dehydrogenase [quinone] 1 (NQO1) using HepaRG (AID 2283526)
Method in brief: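 NQO1 transcript induction or loss measured by TaqMan qRT-PCR, referenced to three housekeeping genes and fitted bidirectionally against 0.5% DMSO. HepaRG cultures exposed 48 h, duplicate, eight-point half-log series, top 100 uM.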

[16] = read-out: Nuclear factor erythroid 2-related factor 2 (Homo sapiens) (UniProt Q16236); test: LTEA_HepaRG_NFE2L2: Life Technologies and Expression Analysis (LTEA) Assay for Nuclear factor erythroid 2-related factor 2 (NFE2L2) Transcription Factor using HepaRG (AID 2283527)
Method in brief: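 HepaRG, 48 h dosing, 8-pt half-log series from 100 uM in 0.5% DMSO, duplicates. Read-out: NFE2L2 mRNA by qRT-PCR (ACTB/GAPDH/POLR2A normalization). Bidirectional curve fit vs DMSO baseline.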

[17] = read-out: succinate dehydrogenase complex iron sulfur subunit B (SDHB), SDHB (gene 6390); test: LTEA_HepaRG_SDHB: Life Technologies and Expression Analysis (LTEA) Assay for succinate dehydrogenase complex iron sulfur subunit B (SDHB) using HepaRG (AID 2283528)
Method in brief: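 SDHB transcript level read by TaqMan qRT-PCR, housekeeping-normalised (ACTB, GAPDH, POLR2A), after 48 h chemical treatment of plated HepaRG cells; eight concentrations top 100 uM, half-log steps, 0.5% DMSO, duplicates; fitted both directions against DMSO.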

[18] = read-out: Signal transducer and activator of transcription 3 (Homo sapiens) (UniProt P40763); test: LTEA_HepaRG_STAT3: Life Technologies and Expression Analysis (LTEA) Assay for Signal transducer and activator of transcription (STAT3) using HepaRG (AID 2283529)
Method in brief: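 HepaRG, 48 h exposure, 8-pt half-log series (top 100 uM), 0.5% DMSO vehicle, duplicates. Readout: STAT3 transcript by Fluidigm qRT-PCR, housekeeping-normalized; bidirectional fit vs DMSO baseline.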

[19] = read-out: solute carrier (SLCO1B1), SLCO1B1 (gene 10599); test: LTEA_HepaRG_SLCO1B1: Life Technologies and Expression Analysis (LTEA) Assay for solute carrier (SLCO1B1) using HepaRG (AID 2283530)
Method in brief: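 Gain or loss of SLCO1B1 mRNA is fitted against the 0.5% DMSO vehicle in human HepaRG liver cells treated 48 h at up to 100 uM in half-log steps. Expression comes from qRT-PCR normalized to endogenous controls.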

Measured: outcome

Chain of Signal transducer and activator of transcription 3 (Homo sapiens) (P40763 whole entry, looked up): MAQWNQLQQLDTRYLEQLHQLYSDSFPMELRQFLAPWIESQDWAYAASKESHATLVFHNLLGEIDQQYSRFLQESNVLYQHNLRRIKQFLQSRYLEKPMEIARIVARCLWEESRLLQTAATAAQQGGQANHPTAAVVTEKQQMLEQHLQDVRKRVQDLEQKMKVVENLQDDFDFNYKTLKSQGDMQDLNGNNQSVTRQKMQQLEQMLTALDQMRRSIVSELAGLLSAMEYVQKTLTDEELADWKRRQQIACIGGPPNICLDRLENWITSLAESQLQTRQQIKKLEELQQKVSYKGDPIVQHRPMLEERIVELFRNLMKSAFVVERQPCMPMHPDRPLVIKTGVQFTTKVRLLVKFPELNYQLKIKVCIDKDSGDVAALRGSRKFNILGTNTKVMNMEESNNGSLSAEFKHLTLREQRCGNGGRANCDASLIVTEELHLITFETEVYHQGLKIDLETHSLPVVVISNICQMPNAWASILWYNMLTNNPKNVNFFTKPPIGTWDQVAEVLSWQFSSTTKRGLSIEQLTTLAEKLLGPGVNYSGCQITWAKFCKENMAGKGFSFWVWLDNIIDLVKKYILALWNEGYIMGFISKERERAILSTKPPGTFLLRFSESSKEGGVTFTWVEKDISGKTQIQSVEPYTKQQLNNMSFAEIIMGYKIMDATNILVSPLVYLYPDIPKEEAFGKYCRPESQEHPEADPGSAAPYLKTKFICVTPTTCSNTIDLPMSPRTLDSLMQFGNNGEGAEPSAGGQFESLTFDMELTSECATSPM
Chain of Nuclear factor erythroid 2-related factor 2 (Homo sapiens) (Q16236 whole entry, looked up): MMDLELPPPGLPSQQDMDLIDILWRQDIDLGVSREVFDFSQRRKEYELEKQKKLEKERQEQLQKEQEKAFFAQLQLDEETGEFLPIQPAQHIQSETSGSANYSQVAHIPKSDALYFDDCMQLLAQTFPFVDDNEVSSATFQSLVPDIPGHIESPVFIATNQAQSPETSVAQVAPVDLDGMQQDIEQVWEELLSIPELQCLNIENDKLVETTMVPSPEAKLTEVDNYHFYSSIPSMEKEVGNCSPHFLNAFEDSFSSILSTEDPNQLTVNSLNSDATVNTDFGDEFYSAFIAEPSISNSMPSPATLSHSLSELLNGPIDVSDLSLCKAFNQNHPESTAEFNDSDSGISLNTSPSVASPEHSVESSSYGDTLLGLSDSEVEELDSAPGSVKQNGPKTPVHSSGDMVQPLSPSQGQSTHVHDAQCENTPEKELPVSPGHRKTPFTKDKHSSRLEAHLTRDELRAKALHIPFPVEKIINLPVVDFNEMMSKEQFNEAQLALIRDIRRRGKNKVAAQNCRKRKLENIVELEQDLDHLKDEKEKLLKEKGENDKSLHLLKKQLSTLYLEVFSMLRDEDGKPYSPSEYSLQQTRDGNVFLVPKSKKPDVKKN

CCC(C)=NO
inactive: all assays above
